BRCT PPI red – BRCT-phosphoprotein interaction inhibition (red fluorophore) | P38398 | BRCT-phosphopeptide binding, red fluorescence polarization | Potency, µM (titrated, usually from 76.9 µM), without a hit: at the top dose activity change, negative = inhibition, actives largely listed as inhibitors | hit rate 0.03% among 75,000; also: % is scaled to controls: 0 for no effect and ±100 for the full control effect
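Rhodamine-labelled pBACH1 10-mer (100 nM) bound to BRCT domain (100 nM) at pH 7.3; compounds incubated 12 min room temperature, polarization read. Free peptide defines full inhibition; unlabelled decapeptide titrated as control.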
DNA Pol III inh – blocks replication by bacterial DNA polymerase III holoenzyme; reconstituted DNA polymerase III holoenzyme replication, biochemical; Potency, µM (series often up to 57.1 µM), for the others: top-dose activity change, negative = inhibition; hit rate 0.25% among 71,000; AID 603; also: potency is read from the fitted curve at half-maximal effect; % is scaled to controls: 0 for no effect and ±100 for the full control effect
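Reconstituted *E. coli* holoenzyme (0.35 nM Pol III, 1 nM beta, 154 nM SSB, 2 nM primase) was preincubated with compound for 15 min at RT. Synthesis on 1.4 nM ssM13Gori ran 35 min, then was stopped with PicoGreen/EDTA and read as dsDNA fluorescence.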
BRCT PPI green – inhibitors of human BRCA1 BRCT-phosphoprotein interaction (green fluorophore). P38398. AID 875. Potency, µM (highest dose often 76.9 µM), for inactives: top-dose activity change, negative = inhibition, hits mostly inhibitors. BRCA1 BRCT-phosphopeptide binding, green fluorescence polarization. hit rate 0.05% among 75,000;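 also: potency is read from the fitted curve at half-maximal effect; plate controls were peptide without protein for full effect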
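Fluorescence polarization: His-tagged BRCT (~35 kDa BRCA1 C-terminus, 250 nM) bound to 100 nM fluorescein-labeled phosphorylated 10-aa BACH1 peptide, pH 7.3 phosphate buffer with DTT and Tween 20. Compounds incubated 12 min at room temperature; inhibition read as lowered polarization.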
YjeE inh – displaces an ADP probe from E. coli YjeE (TsaE); P0AF67; Potency, µM; hit rate 0.05% among 71,000; purified YjeE enzyme, qHTS inhibition assay
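Purified YjeE (10 uM) with BODIPY Texas Red-labeled ADP probe (2 uM); compounds pin-transferred, 15 min at room temperature. Binding inhibition read as decreased fluorescence polarization; ADP titration as control.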
USP2a inhib – inhibitors of human ubiquitin-specific protease USP2a; O75604; USP2a enzymatic assay, qHTS inhibition; Potency, µM (doses to about 38.3 µM), for the others: at the top dose activity change, negative = inhibition, hits mostly inhibitors; hit rate 0.1% among 60,000; AID 927; also: potency is read from the fitted curve at half-maximal effect; nearly all actives have a fitted effect of over 60% in size
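USP2 core (20nM final) preincubated 30 min RT with compound, then Ub-PLA2 20nM and NBD C6-HPC 20uM final added; buffer 20mM Tris-HCl pH 8.0, 2mM CaCl2. Fluorescence Ex 460/Em 535 read at 0 and 2.5 h; normalized to NEM.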
Active calls of the source: *; i = inactive; ? = inconclusive; / = no result given; ! = not active in a repeat; [ ] = dose if it differs, or a comment. Most compounds without a hit are left out; they make up all but 0.36% or so of the library. Calls follow the shape of the dose curve; as a rule, active = well fitted curve in the direction sought with a large enough effect; inconclusive = small, poorly fitted or top-dose-only effect, or another doubt; inactive = no such curve, though single readings can be large; an effect the other way counts as inactive or inconclusive.

SMILES	BRCT PPI red	DNA Pol III inh	BRCT PPI green	YjeE inh	USP2a inhib
CCCn1c2ccccc2c2nc3ccccc3nc21	-0.3%	-7.4%	-3.3%	i	?
COc1cccc(NC(=O)CSc2nc3c(c(-c4ccco4)c2C#N)CCCC3)c1	-0.3%	-7.7%	0.7%	i	10.3%
NC1(C(=O)O)CCC1	-2.3%	-2.4%	-3.8%	i	/
Cc1c(C)c2c(c(C)c1O)CC[C@@](C)(CCC[C@@H](C)CCC[C@@H](C)CCCC(C)C)O2	-0.5%[34.4 µM]	-2.1%[25.6 µM]	-2.0%[34.4 µM]	i	7.94µM*
CN1CCN(CC(=O)N2CCn3c4c(c5cc(C6CCCCC6)ccc53)CCCC42)CC1 (configuration not stated)	0.2%	-2.3%	-2.4%	i	24.5%
C[C@@]1(C(=O)O)NCCc2cc(O)c(O)cc21	-1.4%	7.94µM*	-0.7%	i	/
Cn1c(C(=O)NCCCN2CCCCCC2)cc2c(=O)n(C)c3ccccc3c21	-1.8%	7.94µM*	6.7%	i	/
CCn1c(CNc2ccccc2Cl)nnc1SCC(=O)NCc1ccccc1	-1.5%	-7.6%	-4.1%	i	4.8%
CCOc1ccc(-c2nc(-c3ccccc3)no2)cc1OCC	-2.3%	-0.2%	0.3%	i	/
Nc1ncnc2nc[nH]c12.Nc1ncnc2nc[nH]c12.[Cl][Pt]([Cl])([Cl])[Cl]	/	2.51µM*	/	i	/
Cc1cccc(Nc2ccccc2C(=O)O)c1C	-2.4%	2.51µM*	-1.4%[3.08 µM]	i	-19.5%
CN1CCN(c2ncc3nc(-c4ccc(F)cc4)c(=O)n(C4CC4)c3n2)CC1	0.7%	8.3%	-3.2%	i	10µM*
Cc1cc(N)c2ccccc2[n+]1CCCCCCCCCC[n+]1c(C)cc(N)c2ccccc21	-1.3%	15.8µM*!	-2.5%[3.08 µM]	?	-25.3%
N#Cc1ccc2ccn(CC(=O)NCc3ccccc3)c2c1	-0.4%	-0.6%	-0.4%	i	12.6%
COc1ccc(N2Cc3cccc(C(=O)O)c3C2=O)cc1	-6.9%	15.8µM*	-5.6%	i	/
Nc1nc(N)c2[nH]cnc2n1 (tested in a mixture with another compound)	-0.5%[15.4 µM]	1.9%[11.4 µM]	0.8%[15.4 µM]	i	/
OCC1OC([S-])[C@H](O)C(O)C1O.[Au+] (some centres not stated)	31.6µM*	/	-1.7%[3.08 µM]	/	?
COc1ccccc1CN1CC[C@@]2(CCCN(C(=O)c3ccncc3)C2)C1	0.7%	-3.3%	-2.0%	i	9.7%
COc1ccc(OC)c(C(=O)COC(=O)C2CC3CCCC(C2)C3=O)c1 (configuration not stated)	0.2%	9.0%	0.1%	i	-2.1%
CCOC(=O)CNS(=O)(=O)CCN1C(=O)c2ccccc2C1=O	-1.5%	-4.7%	-2.4%	i	-7.2%
COc1ccccc1NC(=O)N(CCCN1CCOCC1)Cc1cc2cc3c(cc2[nH]c1=O)OCO3	-1.9%	-2.2%	-3.5%	i	0.0%
O=c1oc2ccccc2n1CCn1c2ccccc2c2nc3ccccc3nc21	-0.5%	-6.0%	-0.8%	i	10µM*
O=C(c1csnn1)N1CCC[C@@]2(CCN(C(c3ccccc3)c3ccccc3)C2)C1	-2.8%	-13.8%	-2.5%	i	80.5%
COc1ccc2c(c1)CN([C@H](C)[C@@H]1CC[C@@H]3[C@H]4CC[C@H]5C[C@@H](O)CC[C@@]5(C)[C@H]4CC[C@]31C)CO2	0.2%[15.4 µM]	-13.0%[11.4 µM]	1.8%[15.4 µM]	i	/
N#CC(C#N)=c1ccc2c(c1)N1C3=C(CCCC3)CC3CCCCC31N=2 (configuration not stated)	-2.9%	4.2%	-0.9%	i	0.6%
SMILES	BRCT PPI red	DNA Pol III inh	BRCT PPI green	YjeE inh	USP2a inhib
CN(C)Cc1ccccc1-c1nccc(Nc2ccc(F)cc2)n1	0.4%	-3.8%	-1.0%	i	-3.3%
Cc1ccc(S(=O)(=O)NC(=NC(C)C(=O)O)c2ccccc2)cc1 (configuration not stated)	-0.9%	-2.4%	-1.9%	i	1.4%
Cn1c(NC(=O)c2ccccc2C(F)(F)F)cc(=O)n(C)c1=O	-2.0%	-5.2%	-1.4%	i	/
C=CS(=O)(=O)c1ccc(Oc2ccc(S(=O)(=O)C=C)cc2)cc1	0.4%	0.6%	0.5%	i	-7.7%
CN1CCN(c2ncc3nc(-c4ccc(Cl)cc4)c(=O)n(C4CC4)c3n2)CC1	-1.4%	-4.1%	-1.3%	i	97.8%
COc1ccc(-c2c(O)c3c(OC)c4c(cc3oc2=O)OC(C)(C)C=C4)cc1	-1.1%	/	-3.2%	/	10µM*
COc1ccc(-n2cnnc2SCc2ncc(-c3ccccc3)o2)cc1	-2.8%	5.01µM*	3.2%	i	5.0%
COc1cc2cc[n+]3cc4c(OC)c(OC)ccc4cc3c2cc1OC	2.1%	/	-2.1%[3.08 µM]	/	-20.3%
Cc1c2cc[n+](CCN3CCCCC3)cc2c(C)c2c1[nH]c1ccc(O)cc12	0.2%[15.4 µM]	2.51µM*	-5.0%[15.4 µM]	i	/
CC(=O)c1ccc(NC(=O)c2ccc(S(=O)(=O)N3CCCC3)cc2)cc1	0.4%	-3.5%	-2.4%	i	81.6%
CCCSC1=N/C(=C\C=C\c2ccco2)C(=O)S1	-29.8%	1.26µM*	-10.3%	i	?
Cn1c(NC(=O)c2ccccc2Br)cc(=O)n(C)c1=O	?	3.1%	2.51µM*	i	/
Cc1cccc(NC(=O)C(C)Oc2ccccc2C)n1 (configuration not stated)	-3.1%	-4.6%	-1.1%	i	-1.2%
Cc1cc(=O)n2[nH]c(C)c(-c3ccc(Cl)cc3)c2n1	-1.4%	20µM*	-2.5%	i	-6.6%
O=C(Nc1ccc(Cl)cc1C(=O)O)c1ccc2c(c1)C(=O)N(Cc1ccco1)C2=O	-1.2%	31.6µM*	-4.4%	i	-13.3%
COc1ccc2ccccc2c1C(O)c1nccn1C (configuration not stated)	?	48.1%	12.6µM*	i	8.8%
OCCN(CCO)c1nc(N2CCCCC2)c2nc(N(CCO)CCO)nc(N3CCCCC3)c2n1	-3.0%	31.1%	39.8µM*	i	62.5%
NCCC[C@@H](CC(=O)N[C@@H]1CCNC[C@H]1C(=O)N[C@H](CC(=O)N[C@@H](CCC(=O)O)CC(=O)O)Cc1c[nH]c2ccccc12)NC(=O)C[C@H](Cc1ccccc1)NC(=O)[C@@H]1CNCC[C@H]1N	/	-7.4%	/	i	/
O=C(Oc1cccc2c(O)cccc12)c1ccccc1	-1.4%	3.3%	1.1%	i	12.6µM*

From PubChem BioAssay
